What all share (details): concentration: 1 μM, replicates: in singlicate; n = 1
Test [1] relates to TIE1.
Test [2] relates to T1, TIE2.
T1 construct: gene TEK

Test [3] has as its system TLK1.
Test [4] deals with TLK2.
The test system of test [5] is TNIK.
The subject of test [6] is TNK1.
Test [7] has as its system TNK2.
Test [8] has as its system TNNI3K.
Test [9] has as its system T2, TRKA.
T2 construct: gene NTRK1

Test [10] has as its system TRKB.
Test [11] concerns T3, TRKC.
T3 construct: gene NTRK3

Test [12] has as its system TRPM6.
Test [13] deals with TSSK1B.
The test system of test [14] is TSSK3.
For test [15], the system named is TTK.
Test [16] relates to TXK.
The test system of test [17] is TYK2(JH1domain-catalytic).
In test [18] the test system is TYK2(JH2domain-pseudokinase).
The subject of test [19] is TYRO3.
Test [20] relates to ULK1.
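Further: KINOMEscan kinase panel screen.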

As for `CCn1c(-c2ccncc2)nc2cnccc21` [SB-735216], the “%Inh” value came to 0% in test [1]; 12% in test [2]; 0% in test [3]; 0% in test [4]; 0% in [5]; 1% in [6]. Also, the “%Inh” value was found to be 13% in [7]; 0% in test [8]; 27% in test [9]; 41% in test [10]; 36% in test [11]; 22% in [12]. For the same compound, the “%Inh” value in test [13] came out at 8%; in [14] it was 0%; in test [15], 0%; in [16], 21%; in test [17] it was 0%; in [18], 0%. The results for the “%Inh” value in test [19] and in test [20] were 26% and 17%, respectively.
Take `CN1CCC(n2cnc(-c3ccc(F)cc3)c2-c2ccnc(NC3CCNCC3)n2)CC1` [SB-229482]: the “%Inh” value in test [1] is 0%; in [2] it was 0%; in test [3], 11%; in [4], 0%; in [5] it was 1%; in test [6], 16%. Further, the “%Inh” value in [7] is on record as 0%; in test [8] it was 0%; in test [9], 17%; in test [10], 26%; in test [11], 9%; in [12] it was 0%. Further, the “%Inh” value in test [13] was 0%; in test [14], 43%; in test [15] it was 0%; in [16] it was 0%; in test [17], 25%; in test [18], 34%. The “%Inh” value in test [19] and in test [20] was 0% each time.
For the compound `Cn1cc(-c2ccc3c(c2)CCN3C(=O)Cc2cccc(C(F)(F)F)c2)c2c(N)ncnc21` [GSK2606414], the “%Inh” value in test [1] is 46%; in test [2] it was 24%; in [3] it was 2%; in test [4], 0%; in [5] it was 0%; in test [6], 0%. Also, the “%Inh” value in test [7] stood at 0%; in test [8] it was 0%; in test [9], 35%; in test [10], 46%; in test [11], 40%; in [12], 0%. Also, the “%Inh” value is 12% in test [13]; 0% in [14]; 22% in test [15]; 0% in test [16]; 15% in [17]; 0% in test [18]. Moreover, the “%Inh” value in test [19] is 0%; in [20], 27%.
`N#Cc1ccc(Oc2ccc(Nc3ncnc4cc[nH]c34)cc2Cl)cc1`: the “%Inh” value was found to be 0% in test [1]; 20% in [2]; 22% in test [3]; 0% in test [4]; 9% in [5]; 0% in test [6]. Further, the “%Inh” value was 2% in test [7]; 26% in [8]; 17% in test [9]; 0% in test [10]; 21% in test [11]; 0% in test [12]. The “%Inh” value in test [13] is on record as 0%; in test [14], 0%; in [15], 16%; in [16] it was 2%; in test [17] it was 12%; in test [18], 11%. Besides, the entries for the “%Inh” value in test [19] and in [20] were 0% and 14%, respectively.
As to `COC(=O)c1c(-c2ccccc2)c2cc(Cl)ccc2c(=O)n1Cc1ccc(S(C)(=O)=O)cc1`, the “%Inh” value is listed as 4% in test [1]; 0% in test [2]; 19% in test [3]; 0% in [4]; 4% in [5]; 0% in test [6]. Also, the “%Inh” value in test [7] came to 0%; in test [8], 19%; in test [9], 0%; in test [10], 0%; in test [11], 17%; in test [12] it was 0%. Besides, the “%Inh” value in [13] worked out at 0%; in test [14], 0%; in test [15] it was 7%; in test [16], 0%; in test [17], 0%; in [18], 2%. Moreover, the “%Inh” value in test [19] and in test [20] was 0% each time.
For `Nc1nccc2scc(-c3ccc4c(c3)CCN4C(=O)Cc3cc(F)ccc3F)c12` [GSK2587663], the “%Inh” value amounted to 54% in test [1]; 1% in test [2]; 4% in test [3]; 0% in test [4]; 0% in [5]; 0% in test [6]. Besides, the “%Inh” value in [7] came to 23%; in test [8], 4%; in [9] it was 0%; in test [10], 42%; in [11], 40%; in test [12], 5%. Further, the “%Inh” value is 5% in test [13]; 15% in test [14]; 2% in test [15]; 5% in test [16]; 18% in [17]; 11% in test [18]. Besides, the figures for the “%Inh” value in test [19] and in test [20] were 0% and 6%, respectively.
As for `CC(C)(C)c1ccc(-n2cnc3c(N)ncnc32)cc1` [SKF-97263], the “%Inh” value in [1] turned out to be 14%; in test [2] it was 0%; in test [3] it was 0%; in test [4] it was 0%; in test [5] it was 0%; in test [6] it was 5%. For the same compound, the “%Inh” value is 10% in test [7]; 12% in test [8]; 18% in test [9]; 0% in [10]; 0% in test [11]; 34% in [12]. The “%Inh” value turned out to be 16% in [13]; 13% in test [14]; 15% in test [15]; 16% in test [16]; 6% in test [17]; 41% in test [18]. For the same compound, the “%Inh” value in test [19] is on record as 0%; in [20] it was 24%.
For the compound `Clc1cccc(-c2nc(Nc3ccncc3)c3ccccc3n2)c1` [GW873004], the “%Inh” value in [1] came to 0%; in test [2] it was 48%; in [3], 0%; in test [4], 0%; in test [5], 0%; in [6], 59%. Moreover, the “%Inh” value in test [7] is recorded as 40%; in test [8], 0%; in test [9], 0%; in [10] it was 0%; in test [11] it was 0%; in test [12], 0%. Further, the “%Inh” value worked out at 19% in [13]; 0% in test [14]; 0% in test [15]; 1% in test [16]; 0% in test [17]; 13% in test [18]. Further, the “%Inh” value in test [19] is recorded as 58%; in test [20], 0%.
Turning to `Cn1ccc2ncnc(Nc3ccc(Oc4cccc(Cl)c4)c(Cl)c3)c21`, the “%Inh” value in test [1] came out at 0%; in test [2], 26%; in test [3], 22%; in test [4] it was 9%; in test [5] it was 17%; in test [6], 0%. The “%Inh” value in [7] worked out at 0%; in test [8] it was 11%; in test [9] it was 0%; in test [10] it was 0%; in test [11] it was 11%; in test [12] it was 0%. In addition, the “%Inh” value came out at 0% in test [13]; 2% in [14]; 16% in [15]; 25% in test [16]; 18% in test [17]; 4% in test [18]. The entries for the “%Inh” value in [19] and in test [20] were 4% and 10%, respectively.
Regarding `CCC(CC)(CC)n1cnc2c(N)ncnc21` [SKF-97620], the “%Inh” value in [1] was determined as 21%; in [2], 8%; in test [3], 27%; in test [4], 2%; in test [5] it was 100%; in test [6], 6%. The “%Inh” value is given as 0% in test [7]; 0% in [8]; 41% in test [9]; 26% in test [10]; 37% in test [11]; 58% in test [12]. Besides, the “%Inh” value in test [13] stood at 0%; in [14], 3%; in test [15], 0%; in test [16], 0%; in test [17] it was 21%; in [18], 41%. For the same compound, the results for the “%Inh” value in [19] and in test [20] were 12% and 31%, respectively.
On to `Fc1ccc(Nc2nccc(-c3c(-c4ccc(Cl)cc4)nn4ncccc34)n2)cc1F` [GW829058], for which the “%Inh” value in test [1] is 38%; in test [2] it was 18%; in test [3], 0%; in [4], 12%; in [5], 89%; in test [6] it was 24%. For the same compound, the “%Inh” value in test [7] was determined as 0%; in test [8] it was 3%; in [9], 13%; in [10], 0%; in [11] it was 35%; in test [12] it was 20%. Moreover, the “%Inh” value in test [13] worked out at 0%; in [14], 33%; in [15] it was 8%; in [16] it was 19%; in test [17], 20%; in test [18], 40%. Moreover, the “%Inh” value is recorded as 8% in [19] and 45% in [20].
Regarding `O=C(c1ccc(-c2cc(-c3c[nH]nc3-c3ccccn3)ccn2)cc1)N1CCCC1` [GW792479], the “%Inh” value worked out at 0% in [1]; 27% in [2]; 0% in test [3]; 0% in test [4]; 48% in [5]; 21% in test [6]. The “%Inh” value in test [7], in test [8], in test [9], in test [10], in test [11] and in [12] was 0% each time. Also, the “%Inh” value was found to be 0% in test [13]; 0% in [14]; 29% in test [15]; 23% in test [16]; 0% in test [17]; 15% in test [18]. Also, the “%Inh” value in test [19] and in [20] was 0% throughout.

(Values after article PMC5540273 (PLoS ONE, 2017).)
